Screens deposited in PubChem by National Center for Advancing Translational Sciences (NCATS).
HT1080 IDH1KD tx = qHTS for induction of synthetic lethality in tumor cells producing 2HG: qHTS for the HT-1080-IDH1KD cell line; HT-1080 IDH1 knockdown viability, ATP luminescence, 48 h; Potency, µM (top dose mostly 46.1 µM), for the others: at the top dose activity, negative = toxicity, usual class: cytotoxic; hit rate 2% among 360,000; AID 686971, 2013;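 further: potency means the concentration at half of the fitted maximal effect; 0% = DMSO wells and -100% = cell-free medium wells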
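Using the IDH1-knockdown HT-1080 line run in the same batch and compound series as the NT line, viability after 48 h at 37 °C was determined by CellTiter-Glo luminescence and expressed as % activity.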
HT1080-NT tox = qHTS for induction of synthetic lethality in tumor cells producing 2HG: qHTS for the HT-1080-NT fibrosarcoma cell line | hit rate 1.6% among 360,000 | AID 686970, 2013 | Potency, µM (highest dose often 46.1 µM), without a hit: top-dose activity, negative = less viability, most hits filed as cytotoxic | HT-1080-NT fibrosarcoma viability, CellTiter-Glo ATP luminescence, 48 h;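 further: NT is the 2HG producing partner of a matched IDH1 knockdown line; potency means the concentration at half of the fitted maximal effect; 0% = DMSO-treated cells and -100% = media-only wells without cells; nearly all actives have a fitted effect of over 55% in size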
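HT-1080-NT; 750 cells/well; 5% FBS RPMI; 48 h compound, 37 degrees C; CellTiter-Glo luminescence; curve fitting and curve-class assignment.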
TDP1 cell CPT = qHTS for Inhibitors of human tyrosyl-DNA phosphodiesterase 1 (TDP1): qHTS in cells in presence of CPT; chicken DT40 Tdp1-/-;hTDP1 cells + 20 nM CPT, ATP luminescence, 48 h; Potency, µM (highest dose often 46.2 µM), inactives show top-dose activity change, negative = growth inhibition, usual class: inhibitors; hit rate 12% among 420,000; further: potency means the concentration at half of the fitted maximal effect; nearly all actives have a fitted effect of over 55% in size
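Chicken DT40 Tdp1-/- cells stably complemented with human TDP1 were seeded at 400 cells/well in medium containing 20 nM camptothecin, exposed to pin-transferred compounds, and grown at 37 °C for at least 48 hr. Viability was read as ATP luminescence.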
TDP1 cell noCPT = qHTS for Inhibitors of human tyrosyl-DNA phosphodiesterase 1 (TDP1): qHTS in cells in absence of CPT. AID 686978, 2013. hit rate 15% among 420,000. Potency, µM (highest dose often 46.2 µM), without a hit: top-dose activity change, negative = growth inhibition, actives largely listed as inhibitors. DT40 Tdp1-/- hTDP1 cells, no CPT, ATP luminescence, 48 h; further: potency means the concentration at half of the fitted maximal effect; nearly all actives have a fitted effect of over 55% in size
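Growth kinetics read by CellTiter-Glo luminescence after ≥48 hr at 37 °C. Cells: DT40 Tdp1-/- stably carrying human TDP1, 400 per well, compound exposure in the absence of CPT (DMSO vehicle).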
IL-1B inflam inh = qHTS for Inhibitors of Inflammasome Signaling: IL-1-beta AlphaLISA Primary Screen; activity change, % at 57.5 µM; THP-1 LPS/ATP IL-1B secretion, AlphaLISA, 16 h; active compounds read low; AID 743279, 2014; hit rate 4.7% among 360,000; in the data active means activity change below about -50%; inconclusive means mostly about -30% to -49%
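THP-1 cells pretreated 1 hr with compounds (up to 57.5 uM final), then stimulated with LPS (250 ng/mL final) plus ATP (1.25 mM final); secreted IL-1B measured by AlphaLISA after 16 hr, decreased signal indicating inhibition.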
Starred values were filed as active, the others as inactive; i = inactive; ? = inconclusive; . = not tested or not shown; [ ] = another dose, or the depositor's remark. Shown are actives, neighbours in structure and some others; about 19% of the full set was active somewhere. Unless noted, the call rests on the fitted dose curve; in most records, active means well fitted curve in the direction sought with a large enough effect; inconclusive means small, poorly fitted or top-dose-only effect, or another doubt; inactive means no such curve, though single readings can be large; an effect the other way counts as inactive or inconclusive. Unless noted, on the % scale 0 is the no-effect control and ±100 the full control effect.

SMILES	HT1080 IDH1KD tx	HT1080-NT tox	TDP1 cell CPT	TDP1 cell noCPT	IL-1B inflam inh
Cn1nnnc1SCC(=O)N1N=C(c2ccc(Cl)cc2)CC1c1ccco1 (configuration not stated)	-17.6%	-2.6%	20.6µM*	16.4µM*	-8.1
CC(C)CC1NC(=O)N(CC(=O)N2CCN(S(=O)(=O)c3ccccc3)CC2)C1=O (configuration not stated)	8.9%	7.4%	0.7%	4.3%	-7.5
CCCN(C(=O)C1CCCN(c2ncnc3c2nc2n3CCCCC2)C1)c1ccc(F)cc1 (configuration not stated)	7.8%	6.0%	18.4µM*	20.6µM*	45.8
COc1ccc(C(CNC(=O)c2cccc(S(=O)(=O)NCc3ccccc3)c2)N(C)C)cc1 (configuration not stated)	-9.5%	-8.1%	?	1.4%	-16.2
OCCN1CCN(c2nc(N3CCCCC3)nc(N3CCCCC3)n2)CC1	-24.2%	-1.7%	?	18.4µM*	-27.9
COCCCn1c(SCC(=O)Nc2ccc(F)cc2)nc2c(sc3ccccc32)c1=O	.	.	14.6µM*	5.8µM*	.
CCCn1c(O)c(N=NC(=O)c2ccco2)c2ccccc21	15.1%	20.2%	13µM*	11.6µM*	-8.3
COc1ccc(CCC(=O)NNC(=O)Nc2cc(Cl)ccc2C)cc1	9.0%	-0.1%	-3.1%	3.0%	i
CC[C@]12c3[nH]c4cc(-c5ccco5)ccc4c3CCN1C(=O)[C@@H](CC(=O)NCCC1=CCCCC1)C[C@@H]2C(=O)N1CCN(C(=O)C2CC2)CC1	-19.2%	-18.7%	?	?	-50.2*
CCCCCCCCNCCS(=O)(=O)NC1CCCCC1	-14.6%	-13.3%	?	?	-70.2*
CNC(=O)c1c(NC(=O)C2=COCCO2)sc2c1CCCC2	-13.0%	0.6%	-26.5%	?	i
Cc1ccc(S(=O)(=O)c2cn(Cc3ccccc3)c3cc(N4CCCCC4)c(F)cc3c2=O)cc1	.	.	8.2µM*	16.4µM*	.
NS(=O)(=O)c1ccc(CCNC(=O)c2ccc(Cn3c(=O)[nH]c4ccccc4c3=O)cc2)cc1	-2.2%	-3.5%	0.0%	-0.5%	10.3
OC1(c2nc3ccccc3[nH]2)CCCCC1	-0.3%	0.0%	4.5%	5.7%	7.9
COc1ccc(N2CC(NC(=O)C3CCCCC3)CC2=O)cc1 (configuration not stated)	.	.	-7.9%	-21.8%	.
O=C(Nc1cccc(C(=O)N2CCCCC2)c1)c1ccc(Cl)cc1	-5.9%	-7.2%	?	20.6µM*	15.7
CCOC(=O)C1=C(C)NC(=O)NC1c1cn(-c2ccccc2)nc1-c1ccc(OC(C)C)cc1 (configuration not stated)	.	.	?	16.4µM*	.
C/C=C/c1c(F)c(F)c(Oc2ccc(C(=O)O)cc2)c(F)c1F	3.2%	15.8µM*	-3.8%	2.5%	16.4
Cc1ccc2cc(C#N)c(N3CCN(C(=O)c4ccccc4)CC3)nc2c1	-6.6%	-0.4%	20.6µM*	10.3µM*	?
CCOc1ccccc1C1NC(=O)NC(C)=C1C(=O)OCc1ccccc1 (configuration not stated)	-6.3%	-1.9%	-16.0%	?	-7.3
O=c1c2ccccc2nc(COc2ccccc2)n1/N=C/c1ccco1	-1.3%	-2.6%	?	14.6µM*	?
C1CN(c2nc3nonc3nc2N2C[C@H]3CC[C@H]2C3)CCS1	-8.2%	3.8%	-3.6%	-5.0%	-5.1
COc1ccc(CNC(=O)c2ccc3c(c2)CCN3S(=O)(=O)c2ccc(Cl)cc2)cc1	.	.	?	16.4µM*	.
CCCc1nnc(NC(=O)CCC(=O)Nc2ccc(Br)cc2)s1	6.4%	1.0%	-5.1%	3.6%	6.4
COC(=O)[C@@]12C[C@@H](CC(=O)NCc3cccc4ccccc34)C(=O)N(Cc3ccco3)C1=CCC(C)(C)C2	?	?	20.6µM*	?	-71.3*
SMILES	HT1080 IDH1KD tx	HT1080-NT tox	TDP1 cell CPT	TDP1 cell noCPT	IL-1B inflam inh
COc1ccc(CNC(=O)CCCn2nc(C)c3c(C)n(-c4ccccc4)nc3c2=O)cc1	9.9%	3.6%	-3.0%	?	?
COc1ccc(C(C)(C)NC(=O)C2CCC(=O)N(C3CC3)C2)cc1OC (configuration not stated)	-2.3%	-2.4%	-0.9%	-7.5%	-0.9
c1ccc2c(c1)ncn2CCCOc1ccc2c(c1)CCC2	?	?	?	20.6µM*	-53.4*
COc1ccc(C(=O)O)c(O)c1	3.5%	6.7%	1.5%	-14.4%	0.0
O=c1[nH]c(=O)n(Cc2ccccc2)c2nc(-c3ccc(C(F)(F)F)cc3)n(CCO)c12	1.0%	14.9%	?	?	0.4
COc1ccccc1/C=C/C=C1\Oc2c(ccc(O)c2CN(C)C)C1=O	-17.2%	-10.4%	?	?	-11.5
CCCCCCCCNS(=O)(=O)CCNCc1ccccc1OC	-2.1%	-2.2%	?	20.6µM*	-61.6*
CCc1c(C2(O)CCCCC2)[nH]c2cc(C(F)(F)F)ccc12	?	?	?	13µM*	0.0
CC(C)CNC(=O)CN(C1CCCCC1)S(=O)(=O)c1ccccc1	2.3%	1.5%	-26.7%	-20.2%	-1.8
CCNS(=O)(=O)c1ccc(CCC(=O)N2CCCC2)cc1	17.3%	14.6%	1.5%	2.6%	6.9
N#Cc1sc(=O)[nH]c1Cl	11.7%	16.8%	2.7%	-16.6%	4.7
CCN1C(=O)C(=Cc2cccc(OC)c2Oc2ccc([N+](=O)[O-])cc2[N+](=O)[O-])SC1=S	3.26µM*	2.59µM*	1.46µM*	1.46µM*	-94.8*
OC(CN1C2=NCCN2c2ccccc21)c1ccc(Br)cc1 (configuration not stated)	-24.3%	-16.9%	?	20.6µM*	-62.3*
O=C(CC1C(=O)N(c2ccccc2)C(=O)N1C1CCCCC1)Nc1ccccc1 (configuration not stated)	3.2%	1.6%	-6.9%	1.9%	9.1
c1ccc2c(c1)ncn2CCCCOc1ccc2c(c1)CCC2	3.5%	-3.0%	?	29.1µM*	-29.3
CN(c1ccccc1)S(=O)(=O)c1cccc(NC(=O)c2nn(C)c(=O)c3ccccc23)c1	-18.4%	-17.5%	?	?	9.4
CCOC(=O)N1CCC(Nc2c(Nc3cccc(CC)c3)c(=O)c2=O)CC1	?	-2.2%[9.24 µM]	?	18.4µM*	35.7
C#C[C@]1(OC(C)=O)CC[C@H]2[C@@H]3CCC4=C/C(=N/O)CC[C@@H]4[C@H]3CC[C@@]21CC	.	.	?	18.8µM*	.
